Data taken from the supplement of paper PMC10981050.
Where “and” joins values, the source holds several entries; their conditions need not be identical. Identical values can stand only once. Counter-ions that a name gives are not always drawn.

What was measured:
Assay in all cases: cell viability relative to vehicle control; higher = less cytotoxic
Settings in all cases: 10 µM
[1] = tested on: K562
In short: (§1)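 Each screen used CRISPR-edited mutant and wild-type clones from four leukaemia lines. Compounds were acoustically dispensed at a single 10 µM dose, and CellTiter-Glo luminescence was read after 48 h with the supernatant first removed. Viability was analysed in Genedata Screener and given as percent of the on-plate vehicle control.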

[2] = tested on: MARIMO
In short: as §1

[3] = tested on: MOLM14
In short: as §1

[4] = tested on: OCI-AML2
In short: as §1

Row | Structure (SMILES) | cell viability ([1]; SRSF2 genotype: SRSF2 P95H/wt) | cell viability ([1]; SRSF2 genotype: SRSF2 wt/wt) | cell viability ([2]; SRSF2 genotype: SRSF2 P95H/wt) | cell viability ([2]; SRSF2 genotype: SRSF2 wt/wt) | cell viability ([3]; SRSF2 genotype: SRSF2 P95H/wt) | cell viability ([3]; SRSF2 genotype: SRSF2 wt/wt) | cell viability ([4]; SRSF2 genotype: P95H/wt) | cell viability ([4]; SRSF2 genotype: wt/wt)
1 | O=C(Nc1cnn2ccc(N3CCC[C@@H]3c3cc(F)ccc3F)nc12)N1CC[C@H](O)C1 [LOXO-101(sulfate)] | 104% and 105% | 104% | 113% | 118% | 97.6% | 104% | 98.2% | 104%
2 | CC(=O)OC1CCC2C3CCc4cc(O)ccc4C3CCC12C (stereo not drawn) | 96.5% and 85% | 90.6% | 85.8% | 98.9% | 96.9% | 96.2% | 87.7% | 96.1%
3 | CCN(CC)CCCCNc1ncc2cc(-c3cc(OC)cc(OC)c3)c(NC(=O)NC(C)(C)C)nc2n1 | 46.4% and 47.9% | 49.4% | 54.2% | 51.9% | 48.3% | 47.7% | 38.1% | 40.1%
4 | N#Cc1c(N)nc(NC2CC2)nc1N [Dicyclanil] | 96.3% and 102% | 105% | 94.5% | 105% | 104% | 102% | 107% | 99.9%
5 | COCC(=O)Nc1cc(Sc2ccccc2)ccc1N=C(NC(=O)OC)NC(=O)OC [Febantel] | 98.1% and 91.8% | 97.1% | 98.9% | 107% | 97.9% | 110% | 98.3% | 102%
6 | Cc1c(C(C)C)c(=O)n(-c2ccccc2)n1C [Propyphenazone (4-Isopropylantipyrine)] | 101% and 105% | 97.5% | 94% | 105% | 94.3% | 101% | 86.9% | 97.4%
7 | CCC(C)C(NC(=O)C(C(C)CC)N(C)C(C)=O)C(=O)NC(C(=O)NC(CC(C)C)C(=O)C1(C)CO1)C(C)O (stereo not drawn) [Epoxomicin (BU-4061T)] | 1.56% and 1.91% | 0.91% | 0.3% | 0.71% | 0.14% | 0.17% | 0.15% | 0.14%
8 | CC1=C[C@H]2[C@@H](CC1)[C@H](C)CC[C@H]2[C@@H](C)C(=O)O [Dihydroartemisinic acid] | 99.8% and 91.7% | 99.6% | 101% | 104% | 94.6% | 101% | 98.5% | 109%
9 | COCCCOc1ccnc(C[S+]([O-])c2nc3ccccc3[nH]2)c1C (stereo not drawn) [Rebeprazole sodium] | 95.2% and 93.6% | 101% | 104% | 106% | 95.6% | 102% | 97.4% | 113%
10 | Oc1cc(O)cc(/C=C/c2ccc(O)c(O)c2)c1 [Piceatannol] | 86.5% and 89.3% | 97% | 92.8% | 88.8% | 71.8% | 79.7% | 90.4% | 87.9%
11 | CCN[C@H]1CN(CCCOC)S(=O)(=O)c2sc(S(N)(=O)=O)cc21 [Brinzolamide] | 87.4% and 79.5% | 85.7% | 83.7% | 88.2% | 83.2% | 86.5% | 84.2% | 90.2%
12 | CNC(=O)c1cc(Oc2ccc(NC(=O)Nc3ccc(Cl)c(C(F)(F)F)c3)c(F)c2)ccn1 [Regorafenib (BAY 73-4506)] | 17.6% and 21.9% | 14.9% | 29.2% | 28% | 16.6% | 13.1% | 23.1% | 22.8%
13 | CC/C(=C(/c1ccc(/C=C/C(=O)O)cc1)c1ccc2[nH]ncc2c1)c1ccc(F)cc1Cl [Brilanestrant (GDC-0810, ARN-810)] | 100% and 106% | 96.2% | 102% | 95.1% | 86.8% | 92.3% | 96.9% | 102%
14 | COc1ccc([C@@H]2CC(=O)c3c(O)cc(O)cc3O2)cc1O [Hesperetin] | 105% and 99.8% | 100% | 93.3% | 112% | 107% | 108% | 86.7% | 94.8%
15 | Cc1[nH]cnc1CN1CCc2c(c3ccccc3n2C)C1=O [Alosetron Hydrochloride] | 93.1% and 95.7% | 88.6% | 93.7% | 102% | 93.2% | 100% | 91.6% | 101%
16 | O=C(NCCO[N+](=O)[O-])c1cccnc1 [Nicorandil (Ikorel)] | 101% and 99.9% | 108% | 108% | 108% | 93.4% | 99.1% | 82.1% | 94%
17 | CC(C)[C@H](NC(=O)OCc1ccccc1)C(=O)N[C@@H](C)C(=O)N[C@@H](CC(=O)O)C(=O)CF | 109% and 102% | 106% | 99.8% | 102% | 104% | 104% | 102% | 97.4%
18 | CCCCC[C@H](O)CC(=O)CCc1ccc(O)c(OC)c1 [6-Gingerol] | 87.8% and 85.7% | 82.9% | 86.8% | 98.7% | 90.6% | 95.5% | 90.9% | 81.8%
19 | CC(C)c1cc(C(C)C)c(CC(=O)NS(=O)(=O)Oc2c(C(C)C)cccc2C(C)C)c(C(C)C)c1 [Avasimibe (CI-1011)] | 79.7% and 76.5% | 64.5% | 80.8% | 92.2% | 68.6% | 78.6% | 92.5% | 84.8%
20 | O=C(/C=C/c1ccc(O)cc1)c1ccc(O)cc1O [Isoliquiritigenin] | 86.2% and 94.8% | 84.4% | 83.3% | 98.4% | 53.5% | 74.7% | 89% | 98%
21 | CCCc1nc(C(C)(C)O)c(C(=O)OCc2oc(=O)oc2C)n1Cc1ccc(-c2ccccc2-c2nnn[nH]2)cc1 [Olmesartan medoxomil (Benicar)] | 105% and 103% | 106% | 109% | 111% | 97.2% | 104% | 104% | 106%
